Reference: PubChem BioAssay (Tox21)
Records with an inconclusive call do not appear. A number with no mark means an inactive call. Calls of active or inactive are those of the source. Calls come from the whole dose curve.

Experiment: Nuclear factor erythroid 2-related factor 2/antioxidant responsive element (Nrf2/ARE) small molecule agonists: luciferase reporter gene qHTS assay in human keratinocytes (AID 1919969); note: nearly all actives have a fitted effect of over 35% in size
Details: KeratinoSens HaCaT ARE-luciferase, luminescence, 24 h; series mostly up to 92.4 µM; activity, positive = activation: at the top concentration
% is set by controls: 0 for no effect and ±100 for the full control effect; potency is the fitted concentration of half-maximal effect.

Structure (SMILES)	activity, positive = activation	Potency
CC(=O)c1ccc(Cl)c(Cl)c1Cl	1.05%	–
O=C(O)CCC(=O)c1ccc(-c2ccccc2)cc1	0.525% [at 42.5 µM]	–
CCCCCCCCOC(C)=O	-4.42%	–
O=C(Nc1ccc2c(O)c(N=Nc3ccc(N=Nc4ccc(S(=O)(=O)O)cc4)cc3)c(S(=O)(=O)O)cc2c1)c1ccccc1	-12.9%	–
CC(C)(C)C(=O)/C=C/c1ccc(Cl)cc1	–	54.5 µM (active)
OCC(O)[C@@H](O)[C@H](O)[C@H](O)CO[C@H]1O[C@H](CO)[C@@H](O)[C@H](O)[C@H]1O (stereo not given in full)	-1.67%	–
C[C@@H](CN1CC(=O)NC(=O)C1)N1CC(=O)NC(=O)C1	2.48% [at 42.5 µM]	–
Cc1ccsc1C(=CCCN1CCC[C@@H](C(=O)O)C1)c1sccc1C	-7.48% [at 42.5 µM]	–
CCCCCCCCCCC(=O)O	-2.14%	–
CCOc1nc2cccc(C(=O)O)c2n1Cc1ccc(-c2ccccc2-c2nn[nH]n2)cc1	0.535% [at 42.5 µM]	–
CCCc1nc2c(C)cc(-c3nc4ccccc4n3C)cc2n1Cc1ccc(-c2ccccc2C(=O)O)cc1	8.5% [at 42.5 µM]	–
CCOCCOCCOC(C)=O	-5.88%	–
CO[Si](C)(OC)c1ccccc1	-10.3%	–
Cc1ccc(N(CC2=NCCN2)c2cccc(O)c2)cc1	19.2% [at 42.5 µM]	–
COC(=O)c1ccccc1Cl	-9.9%	–
CNS(=O)(=O)Cc1ccc2[nH]cc(CCN(C)C)c2c1	-2.81% [at 42.5 µM]	–
CCCCCCCCCC#N	–	68.2 µM (active)
CCOC(=O)CCCCCCCCC(=O)OCC	-7.59%	–
COc1cccc(O)c1	-4.18%	–
CC[C@H]1OC(=O)[C@H](C)[C@@H](O[C@H]2C[C@@](C)(OC)[C@@H](O)[C@H](C)O2)[C@H](C)[C@@H](O[C@@H]2O[C@H](C)C[C@H](N(C)C)[C@H]2O)[C@](C)(OC)C[C@@H](C)C(=O)[C@H](C)[C@@H](O)[C@]1(C)O	-3.37%	–
